Legend:
Experiment in all cases: log2 ratio of Biotin-Ahx-Ub-VS probe labelling (fragment/DMSO); higher = less target engagement (more negative = stronger competition), active = hit call of the paper (q ≤ 0.05, log2 ratio ≤ -1)
Conditions in all cases: compound concentration: 200 uM; treatment time: 3 h
USP34 = USP34 (UniProt Q70CQ2)
Summary of the method: (§1)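 Each value is an average log2 ratio of fragment to vehicle, tested by unpaired t-test. The underlying Spectronaut label-free quantities were global-median-normalised, and only proteins with ≥2 unique peptides were included. Triplicate HEK293T lysate samples (495 µg) were exposed to fragment at 200 µM or vehicle for 3 h, then to Biotin-Ahx-Ub-VS at 0.5 µM final for 1 h, before NeutrAvidin enrichment of labelled DUBs, LysC and trypsin digestion, and diaPASEF LC-MS/MS.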

USP36 = target: T1, USP36 (UniProt Q9P275)
T1 sequence (whole entry): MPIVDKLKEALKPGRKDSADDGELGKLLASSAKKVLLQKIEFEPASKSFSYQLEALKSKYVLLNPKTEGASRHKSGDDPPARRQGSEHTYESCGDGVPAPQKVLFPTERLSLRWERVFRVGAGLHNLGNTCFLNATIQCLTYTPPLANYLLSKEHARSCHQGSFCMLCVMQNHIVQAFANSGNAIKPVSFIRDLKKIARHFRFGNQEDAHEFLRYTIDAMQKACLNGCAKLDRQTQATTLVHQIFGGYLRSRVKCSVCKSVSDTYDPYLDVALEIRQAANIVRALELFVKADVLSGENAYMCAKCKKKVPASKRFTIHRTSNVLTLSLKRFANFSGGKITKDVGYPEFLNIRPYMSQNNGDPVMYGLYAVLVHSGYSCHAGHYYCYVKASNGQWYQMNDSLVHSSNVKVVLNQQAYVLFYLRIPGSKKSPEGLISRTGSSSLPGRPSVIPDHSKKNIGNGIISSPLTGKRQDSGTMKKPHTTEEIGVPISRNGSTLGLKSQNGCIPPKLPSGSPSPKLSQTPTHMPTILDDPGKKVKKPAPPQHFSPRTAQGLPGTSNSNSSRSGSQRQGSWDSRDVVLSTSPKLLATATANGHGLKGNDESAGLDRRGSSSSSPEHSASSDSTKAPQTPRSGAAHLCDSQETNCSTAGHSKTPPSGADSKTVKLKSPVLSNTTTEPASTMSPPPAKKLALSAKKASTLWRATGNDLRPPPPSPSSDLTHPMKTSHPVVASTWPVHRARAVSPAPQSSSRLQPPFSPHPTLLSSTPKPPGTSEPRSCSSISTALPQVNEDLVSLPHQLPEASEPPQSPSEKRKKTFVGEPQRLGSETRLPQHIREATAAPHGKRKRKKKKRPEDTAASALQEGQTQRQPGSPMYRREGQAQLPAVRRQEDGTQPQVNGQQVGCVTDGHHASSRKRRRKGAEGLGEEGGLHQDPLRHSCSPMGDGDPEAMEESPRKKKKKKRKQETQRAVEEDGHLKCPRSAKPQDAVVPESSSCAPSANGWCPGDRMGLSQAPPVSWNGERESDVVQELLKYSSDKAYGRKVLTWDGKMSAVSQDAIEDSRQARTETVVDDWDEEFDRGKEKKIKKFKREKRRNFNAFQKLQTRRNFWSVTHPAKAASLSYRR
Summary of the method: as §1

USP38 = target: T2, USP38 (UniProt Q8NB14)
T2 sequence (whole entry): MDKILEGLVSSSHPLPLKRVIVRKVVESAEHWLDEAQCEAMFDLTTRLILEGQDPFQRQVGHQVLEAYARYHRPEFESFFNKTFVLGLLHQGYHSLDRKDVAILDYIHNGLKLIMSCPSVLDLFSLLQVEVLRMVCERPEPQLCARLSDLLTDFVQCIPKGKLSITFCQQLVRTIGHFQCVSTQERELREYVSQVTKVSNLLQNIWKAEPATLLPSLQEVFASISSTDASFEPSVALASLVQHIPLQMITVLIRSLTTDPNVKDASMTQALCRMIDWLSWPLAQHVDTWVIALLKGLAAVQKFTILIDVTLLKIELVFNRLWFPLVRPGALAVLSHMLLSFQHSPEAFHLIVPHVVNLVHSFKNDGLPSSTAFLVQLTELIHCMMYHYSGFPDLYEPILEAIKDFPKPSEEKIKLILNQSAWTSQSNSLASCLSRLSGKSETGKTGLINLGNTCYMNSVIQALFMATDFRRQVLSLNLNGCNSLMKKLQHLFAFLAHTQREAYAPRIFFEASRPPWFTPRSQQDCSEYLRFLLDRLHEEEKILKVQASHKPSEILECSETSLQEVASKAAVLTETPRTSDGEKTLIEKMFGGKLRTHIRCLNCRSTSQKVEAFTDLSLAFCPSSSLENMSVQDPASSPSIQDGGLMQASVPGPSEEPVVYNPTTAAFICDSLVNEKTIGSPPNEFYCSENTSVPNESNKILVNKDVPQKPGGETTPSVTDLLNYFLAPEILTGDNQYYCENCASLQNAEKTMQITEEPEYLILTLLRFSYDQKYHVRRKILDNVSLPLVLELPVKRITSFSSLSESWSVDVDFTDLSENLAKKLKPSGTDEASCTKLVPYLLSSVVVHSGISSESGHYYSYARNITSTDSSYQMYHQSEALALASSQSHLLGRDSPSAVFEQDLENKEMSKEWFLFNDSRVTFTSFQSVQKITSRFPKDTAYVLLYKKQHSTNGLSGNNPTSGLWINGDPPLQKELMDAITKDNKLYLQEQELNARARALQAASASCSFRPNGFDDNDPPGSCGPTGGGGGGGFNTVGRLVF
Summary of the method: as §1

USP39 = target: T3, USP39 (UniProt Q53GS9)
T3 sequence (whole entry): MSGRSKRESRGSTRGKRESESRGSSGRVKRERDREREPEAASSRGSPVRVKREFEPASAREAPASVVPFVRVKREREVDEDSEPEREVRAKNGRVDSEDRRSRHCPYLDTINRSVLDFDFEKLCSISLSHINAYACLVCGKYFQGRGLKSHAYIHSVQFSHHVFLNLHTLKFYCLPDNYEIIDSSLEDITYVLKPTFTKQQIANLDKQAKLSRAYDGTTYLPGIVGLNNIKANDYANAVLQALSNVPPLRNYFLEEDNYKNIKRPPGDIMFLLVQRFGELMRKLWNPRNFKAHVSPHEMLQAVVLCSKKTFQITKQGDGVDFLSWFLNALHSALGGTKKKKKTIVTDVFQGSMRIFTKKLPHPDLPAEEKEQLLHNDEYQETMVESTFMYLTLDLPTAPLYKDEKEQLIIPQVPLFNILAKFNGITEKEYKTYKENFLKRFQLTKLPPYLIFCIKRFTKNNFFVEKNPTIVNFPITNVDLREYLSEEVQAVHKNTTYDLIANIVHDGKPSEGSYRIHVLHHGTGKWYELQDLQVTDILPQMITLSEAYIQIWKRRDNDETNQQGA
Summary of the method: as §1

USP4 = target: T4, USP4 (UniProt Q13107)
T4 sequence (whole entry): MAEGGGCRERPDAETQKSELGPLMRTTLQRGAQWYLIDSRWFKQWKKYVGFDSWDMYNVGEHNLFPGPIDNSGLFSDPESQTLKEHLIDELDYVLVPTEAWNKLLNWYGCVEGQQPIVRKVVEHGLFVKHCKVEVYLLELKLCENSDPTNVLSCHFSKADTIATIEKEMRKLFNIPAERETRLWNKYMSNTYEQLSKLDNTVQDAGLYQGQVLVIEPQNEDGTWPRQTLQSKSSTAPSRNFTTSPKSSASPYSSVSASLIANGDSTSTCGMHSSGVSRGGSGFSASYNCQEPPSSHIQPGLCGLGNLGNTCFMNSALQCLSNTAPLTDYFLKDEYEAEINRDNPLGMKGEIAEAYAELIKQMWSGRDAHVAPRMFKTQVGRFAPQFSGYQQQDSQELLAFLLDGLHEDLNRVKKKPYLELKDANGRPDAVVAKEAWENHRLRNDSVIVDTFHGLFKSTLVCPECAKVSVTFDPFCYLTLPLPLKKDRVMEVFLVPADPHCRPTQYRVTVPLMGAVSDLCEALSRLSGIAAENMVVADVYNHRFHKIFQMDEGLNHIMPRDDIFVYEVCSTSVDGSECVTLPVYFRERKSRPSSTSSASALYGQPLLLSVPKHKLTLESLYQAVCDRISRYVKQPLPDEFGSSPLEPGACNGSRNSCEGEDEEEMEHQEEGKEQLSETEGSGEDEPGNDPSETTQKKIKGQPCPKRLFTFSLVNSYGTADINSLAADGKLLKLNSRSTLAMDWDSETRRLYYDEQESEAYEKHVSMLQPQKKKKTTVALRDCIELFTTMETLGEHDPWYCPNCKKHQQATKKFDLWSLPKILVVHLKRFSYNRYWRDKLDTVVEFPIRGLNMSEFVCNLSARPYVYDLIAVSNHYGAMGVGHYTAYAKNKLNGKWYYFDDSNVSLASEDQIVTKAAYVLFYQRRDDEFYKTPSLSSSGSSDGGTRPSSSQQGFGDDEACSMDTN
Summary of the method: as §1

Measured: log2 ratio of Biotin-Ahx-Ub-VS probe labelling

Sequence of USP34 (Q70CQ2 whole entry, the tested form may be a part): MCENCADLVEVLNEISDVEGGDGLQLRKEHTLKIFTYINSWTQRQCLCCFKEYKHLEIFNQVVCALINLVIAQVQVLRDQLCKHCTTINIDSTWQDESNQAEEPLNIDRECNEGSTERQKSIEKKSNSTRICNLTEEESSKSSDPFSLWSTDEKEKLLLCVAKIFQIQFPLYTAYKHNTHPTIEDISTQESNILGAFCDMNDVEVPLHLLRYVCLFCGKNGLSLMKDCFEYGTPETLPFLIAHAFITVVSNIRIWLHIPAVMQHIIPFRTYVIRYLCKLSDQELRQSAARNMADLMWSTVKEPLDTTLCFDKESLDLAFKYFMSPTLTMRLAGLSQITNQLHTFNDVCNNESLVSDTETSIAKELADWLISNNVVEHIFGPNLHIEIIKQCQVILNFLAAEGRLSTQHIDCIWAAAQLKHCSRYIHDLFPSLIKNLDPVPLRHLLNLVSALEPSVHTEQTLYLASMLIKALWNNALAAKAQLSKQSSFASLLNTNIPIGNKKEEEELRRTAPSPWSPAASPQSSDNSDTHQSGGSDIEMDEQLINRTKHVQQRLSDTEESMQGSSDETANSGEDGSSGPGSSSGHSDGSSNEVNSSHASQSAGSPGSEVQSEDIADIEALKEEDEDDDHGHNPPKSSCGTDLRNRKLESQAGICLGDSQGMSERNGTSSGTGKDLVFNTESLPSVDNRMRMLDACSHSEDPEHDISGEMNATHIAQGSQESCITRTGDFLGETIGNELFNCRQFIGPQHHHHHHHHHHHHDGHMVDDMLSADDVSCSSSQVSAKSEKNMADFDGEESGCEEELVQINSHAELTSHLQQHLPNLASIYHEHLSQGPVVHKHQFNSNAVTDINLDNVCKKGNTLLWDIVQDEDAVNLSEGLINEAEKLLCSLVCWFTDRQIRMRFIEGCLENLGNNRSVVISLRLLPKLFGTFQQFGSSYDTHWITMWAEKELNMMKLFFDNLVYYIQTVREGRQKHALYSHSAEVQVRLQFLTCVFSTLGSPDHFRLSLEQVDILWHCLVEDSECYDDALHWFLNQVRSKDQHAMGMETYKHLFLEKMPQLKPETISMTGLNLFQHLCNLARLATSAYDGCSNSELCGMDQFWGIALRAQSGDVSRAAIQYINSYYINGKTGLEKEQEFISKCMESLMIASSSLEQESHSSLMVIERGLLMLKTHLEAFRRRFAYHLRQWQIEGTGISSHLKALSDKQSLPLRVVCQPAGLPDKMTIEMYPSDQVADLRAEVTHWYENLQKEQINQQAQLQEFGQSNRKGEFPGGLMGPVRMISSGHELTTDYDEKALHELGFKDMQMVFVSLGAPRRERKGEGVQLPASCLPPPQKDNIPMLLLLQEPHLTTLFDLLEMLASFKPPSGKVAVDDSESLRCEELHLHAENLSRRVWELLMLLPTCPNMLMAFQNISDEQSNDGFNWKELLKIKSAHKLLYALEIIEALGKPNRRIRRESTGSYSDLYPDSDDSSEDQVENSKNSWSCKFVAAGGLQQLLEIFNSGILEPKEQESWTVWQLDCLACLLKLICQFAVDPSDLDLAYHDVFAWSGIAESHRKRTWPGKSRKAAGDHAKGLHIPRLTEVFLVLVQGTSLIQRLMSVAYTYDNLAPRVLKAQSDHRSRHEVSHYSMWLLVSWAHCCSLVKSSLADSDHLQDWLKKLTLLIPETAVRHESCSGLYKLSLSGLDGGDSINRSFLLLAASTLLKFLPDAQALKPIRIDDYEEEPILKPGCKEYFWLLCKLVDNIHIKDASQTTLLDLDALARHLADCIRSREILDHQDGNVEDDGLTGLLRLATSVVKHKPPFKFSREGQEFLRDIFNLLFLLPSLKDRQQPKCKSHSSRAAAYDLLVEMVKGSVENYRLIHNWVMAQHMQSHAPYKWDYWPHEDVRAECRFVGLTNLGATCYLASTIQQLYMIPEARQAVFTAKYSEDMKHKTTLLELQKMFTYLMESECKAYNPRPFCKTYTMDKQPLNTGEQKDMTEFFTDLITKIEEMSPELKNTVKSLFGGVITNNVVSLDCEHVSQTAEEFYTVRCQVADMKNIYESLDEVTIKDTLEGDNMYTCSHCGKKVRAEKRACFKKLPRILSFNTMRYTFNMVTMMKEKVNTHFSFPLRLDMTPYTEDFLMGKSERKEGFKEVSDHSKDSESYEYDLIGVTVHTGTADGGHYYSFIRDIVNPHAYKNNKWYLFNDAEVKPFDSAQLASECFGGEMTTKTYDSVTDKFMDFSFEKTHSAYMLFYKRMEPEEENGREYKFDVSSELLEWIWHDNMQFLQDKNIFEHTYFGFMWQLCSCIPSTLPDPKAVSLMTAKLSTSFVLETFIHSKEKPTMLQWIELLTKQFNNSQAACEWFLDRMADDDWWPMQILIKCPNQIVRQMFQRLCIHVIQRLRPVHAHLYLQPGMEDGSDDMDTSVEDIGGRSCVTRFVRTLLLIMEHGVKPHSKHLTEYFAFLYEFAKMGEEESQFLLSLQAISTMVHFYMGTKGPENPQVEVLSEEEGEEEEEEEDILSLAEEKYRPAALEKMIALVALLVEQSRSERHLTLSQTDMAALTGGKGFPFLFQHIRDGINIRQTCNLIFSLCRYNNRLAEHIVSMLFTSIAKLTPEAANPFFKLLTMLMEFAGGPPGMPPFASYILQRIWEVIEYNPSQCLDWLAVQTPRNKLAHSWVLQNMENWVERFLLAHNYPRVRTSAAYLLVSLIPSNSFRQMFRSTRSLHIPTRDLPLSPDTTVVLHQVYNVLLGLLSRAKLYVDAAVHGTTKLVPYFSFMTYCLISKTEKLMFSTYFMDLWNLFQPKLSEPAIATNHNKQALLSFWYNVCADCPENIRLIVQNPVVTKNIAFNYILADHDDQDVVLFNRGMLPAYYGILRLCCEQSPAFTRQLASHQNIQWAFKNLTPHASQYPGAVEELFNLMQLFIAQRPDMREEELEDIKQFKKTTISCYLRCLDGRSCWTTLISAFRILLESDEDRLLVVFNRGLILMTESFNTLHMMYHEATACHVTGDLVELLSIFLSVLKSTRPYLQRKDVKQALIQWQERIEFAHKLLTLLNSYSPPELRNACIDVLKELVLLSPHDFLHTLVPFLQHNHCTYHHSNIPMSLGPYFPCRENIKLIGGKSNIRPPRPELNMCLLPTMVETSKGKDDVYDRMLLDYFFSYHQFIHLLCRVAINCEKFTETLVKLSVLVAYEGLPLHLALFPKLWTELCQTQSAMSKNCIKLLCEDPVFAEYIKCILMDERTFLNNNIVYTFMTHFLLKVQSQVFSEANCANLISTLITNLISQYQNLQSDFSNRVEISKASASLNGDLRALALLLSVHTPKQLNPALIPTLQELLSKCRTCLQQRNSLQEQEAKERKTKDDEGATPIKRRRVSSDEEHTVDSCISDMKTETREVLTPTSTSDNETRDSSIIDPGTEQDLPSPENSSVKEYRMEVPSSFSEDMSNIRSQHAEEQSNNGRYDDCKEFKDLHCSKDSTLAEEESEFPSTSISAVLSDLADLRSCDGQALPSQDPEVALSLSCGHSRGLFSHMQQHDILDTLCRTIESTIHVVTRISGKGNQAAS

O=C(CCl)N(Cc1ccsc1)C1CC1
inactive: USP34 -0.211 | USP36 0.266 | USP38 0.00214 | USP39 -0.0741 | USP4 -0.116

Reference: the supplement of paper PMC11732987, “Enantioselective OTUD7B fragment discovery through chemoproteomics screening and high-throughput optimisation” (Communications Chemistry, 2025)
